# Measurements as given in PubChem BioAssay.
# Where “and” joins values, the source holds several entries; their conditions need not be identical. Equal entries are not always repeated. Records with an inconclusive call do not appear. Calls of active or inactive are those of the source.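 The calls were made as follows, unless noted: active = normalized viability below 100% at a tested concentration; inactive = the rest.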
# Legend:
# [1] = viability loss in pontine glioma line – cell-based, SU-DIPG-XVII, MIPE5.0, CellTiter-Glo, qHTS, dose response (AID 1347060; cut-off not given, nearly all actives have AC50 up to about 26 µM;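 as to AC50: cells exposed to compound for 48 hours before viability readout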); conditions: CellTiter-Glo ATP luminescence
# [2] = viability loss in pontine glioma line – cell-based, SU-DIPG-XIII, MIPE4.0, CellTiter-Glo, qHTS, dose response (AID 1347061; cut-off not given, nearly all actives have AC50 up to about 37 µM;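 also: cells exposed to compound for 48 hours before readout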); conditions: CellTiter-Glo ATP luminescence
# [3] = viability loss in pontine glioma line – cell-based, JHH-DIPG-1, MIPE4.0, CellTiter-Glo, qHTS, dose response (AID 1347062; cut-off not given, nearly all actives have AC50 up to about 27 µM;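 as to AC50: cells exposed to compound for two days before readout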); conditions: JHH-DIPG-1 viability, CellTiter-Glo ATP luminescence
# [4] = viability loss in pontine glioma line – cell-based, SU-DIPG-IV, MIPE4.0, CellTiter-Glo, qHTS, dose response (AID 1347063; cut-off not given, nearly all actives have AC50 up to about 30 µM;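 also: compound exposure lasted 48 hours before the viability readout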); conditions: CellTiter-Glo ATP luminescence
# [5] = viability loss in pontine glioma line – cell-based, SU-DIPG-XIII, MIPE5.0, CellTiter-Glo, qHTS, dose response (AID 1347064; cut-off not given, nearly all actives have AC50 up to about 23 µM;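 as to AC50: cells exposed to compound for 48 hours before the viability read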); conditions: CellTiter-Glo ATP luminescence
# [6] = JHH-DIPG-1 glioma cell viability, MIPE5.0 library, CellTiter-Glo luminescence, qHTS (AID 1347067; cut-off not given, nearly all actives have AC50 up to about 26 µM;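 also: cells exposed to compound for 48 hours before readout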); conditions: JHH-DIPG-1 glioma viability, CellTiter-Glo ATP luminescence
# [7] = viability loss with induced miR-34 in A549 – imaging, A549 dox-inducible miR-34, nuclei and caspase counts, primary screen (AID 1347080;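 active = compounds whose cell count with miR-34 switched on is under 0.7 times the count with it off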); conditions: A549 miR-34 inducible, Hoechst nuclei count, 48 h
# [8] = MELAS cybrid and Rieske KO viability enhancers – cell-based, MELAS cybrids, Rieske KO mouse fibroblasts, CellTiter-Glo, primary screen (AID 1508586;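 active = mean z-score across replicates of 1.96 or higher in either the MELAS or the Rieske mutant cell line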;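 also: z relative to plate mean and SD of compound and empty wells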); conditions: low glucose
# [9] = growth inhibition of DIPG cells – cell-based, MIPE4.0 library, CellTiter-Glo luminescence, qHTS (AID 1347066; cut-off not given, nearly all actives have AC50 up to about 30 µM;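 also: cells exposed to compound for 48 hours before readout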); conditions: SU-DIPG-VI viability, CellTiter-Glo ATP luminescence
# [10] = growth inhibition of DIPG cells – cell-based, MIPE5.0 library, qHTS (AID 1347068; cut-off not given, nearly all actives have IC50 up to about 30 µM;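 as to IC50: cells exposed to compound for 48 hours before viability readout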); conditions: SU-DIPG-XXV viability
# [11] = viability loss in pontine glioma line – cell-based, SU-DIPG-XXV, MIPE5.0, CellTiter-Glo, qHTS, dose response (AID 1347065; cut-off not given, nearly all actives have AC50 up to about 26 µM;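 also: cells exposed to compound for 48 hours before ATP readout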); conditions: CellTiter-Glo ATP luminescence
# [12] = compounds altering HSF1 focus formation in cells – imaging, Selleck Cancer Library (AID 1347162; in the data active = plate-normalised HSF1 focus index below about 0.46); conditions: human cells, HSF1 nuclear foci imaging, at 10 µM; SSMD: measured here: HSF1 foci SSMD mean; cell count: measured here: cell number; plate-normalised HSF1 focus index: stronger effect = lower value
# [13] = drug combination growth inhibition, ovarian cancer – cell-based, oncology-focused library, rucaparib conditional, profiling panel (AID 1508598); conditions: patient-derived ovarian cancer cells, CellTiter-Glo viability, 144 h, stronger effect = lower value
# [14] = stronger effect = lower value, cell number ratio, induced over uninduced
# [15] = measured here: relative caspase fold change +Dox/-Dox
# [16] = measured here: total cells with miR-34 induction, stronger effect = lower value
# [17] = measured here: total cells without miR-34 induction
# [18] = MELAS cybrid survival, CellTiter-Glo 48 h, stronger effect = higher value
# [19] = Rieske KO mouse fibroblast survival, CellTiter-Glo 72 h
smiles,measurement,setting,value
CO[C@H]1/C=C/O[C@@]2(C)Oc3c(C)c(O)c4c(O)c(c(/C=N/N5CCN(C)CC5)c(O)c4c3C2=O)NC(=O)/C(C)=C\C=C\[C@H](C)[C@H](O)[C@@H](C)[C@@H](O)[C@@H](C)[C@H](OC(C)=O)[C@@H]1C,outcome,[1],inactive
same,outcome,[2],inactive
same,outcome,[3],inactive
same,outcome,[4],inactive
same,AC50,[5],20.9 µM (active)
same,outcome,[6],inactive
same,fold change,[7]; [14],0.839 (inactive) and 0.889 (inactive)
same,fold change,[7]; [15],1.31 and 1.13
same,cell count,[7]; [16],9030 and 9880
same,cell count,[7]; [17],10800 and 11100
same,z-score,[8]; [18],1.76 (inactive) and 0.859 (inactive)
same,z-score,[8]; [19],-0.112 and -0.159
Clc1ccc2c(N3CCN(CCCN4CCN(c5ccnc6cc(Cl)ccc56)CC4)CC3)ccnc2c1,outcome,[1],inactive
same,outcome,[2],inactive
same,outcome,[3],inactive
same,outcome,[4],inactive
same,outcome,[5],inactive
same,outcome,[9],inactive
same,outcome,[6],inactive
same,outcome,[10],inactive
same,fold change,[7]; [14],0.978 (inactive)
same,fold change,[7]; [15],1.67
same,cell count,[7]; [16],8600
same,cell count,[7]; [17],8790
N[C@@]1(C(=O)O)CS(=O)(=O)[C@H]2[C@H](C(=O)O)[C@H]21,outcome,[1],inactive
same,outcome,[2],inactive
same,outcome,[3],inactive
same,outcome,[4],inactive
same,outcome,[5],inactive
same,outcome,[9],inactive
same,outcome,[6],inactive
same,outcome,[10],inactive
Cc1cncc2cccc(S(=O)(=O)N3CCCN(C(=O)CN)C[C@@H]3C)c12,outcome,[1],inactive
same,outcome,[2],inactive
same,outcome,[3],inactive
same,AC50,[4],0.372 µM (active)
same,outcome,[5],inactive
same,outcome,[9],inactive
same,outcome,[6],inactive
CC(C)c1noc(N2CCC(COc3ccc(-c4ccc(S(C)(=O)=O)cc4)nc3)CC2)n1,outcome,[1],inactive
same,outcome,[2],inactive
same,outcome,[3],inactive
same,outcome,[4],inactive
same,outcome,[5],inactive
same,outcome,[9],inactive
same,outcome,[6],inactive
same,outcome,[10],inactive
same,fold change,[7]; [14],0.733 (inactive)
same,fold change,[7]; [15],1.55
same,cell count,[7]; [16],5110
same,cell count,[7]; [17],6980
same,z-score,[8]; [18],-0.22 (inactive)
same,z-score,[8]; [19],0.941
CC(C)Oc1cc(Nc2nc(N[C@@H](C)c3ccc(F)cn3)ncc2Cl)[nH]n1,AC50,[1],1.05 µM (active)
same,AC50,[2],11.8 µM (active)
same,AC50,[3],10.5 µM (active)
same,AC50,[4],6.62 µM (active)
same,AC50,[5],1.18 µM (active)
same,AC50,[11],0.742 µM (active)
same,AC50,[6],5.9 µM (active)
same,SSMD,[12],-0.66
same,cell count,[12],6860
same,plate-normalised HSF1 focus index,[12],0.979 (inactive)
Cn1cc(CNCC2CCN(c3ncc(C(=O)NO)cn3)CC2)c2ccccc21,AC50,[1],0.417 µM (active)
same,AC50,[2],2.64 µM (active)
same,AC50,[3],0.332 µM (active)
same,AC50,[4],0.418 µM (active)
same,AC50,[5],0.209 µM (active)
same,AC50,[11],0.132 µM (active)
same,AC50,[6],0.209 µM (active)
same,fold change,[7]; [14],0.846 (inactive)
same,fold change,[7]; [15],0.734
same,cell count,[7]; [16],984
same,cell count,[7]; [17],1160
same,z-score,[8]; [18],-0.103 (inactive)
same,z-score,[8]; [19],-2.7
same,viability,"[13]; at 0.000305 µM, OCI-C5x cells, with rucaparib 10 µM, 100% = cells with rucaparib alone",126% (inactive)
same,viability,"[13]; at 0.000305 µM, OCI-C5x cells, without rucaparib",118% (inactive)
same,viability,"[13]; at 0.000305 µM, OCI-P5x cells, with rucaparib 20 µM, 100% = cells with rucaparib alone",95.4% (active)
same,viability,"[13]; at 0.000305 µM, OCI-P5x cells, without rucaparib",92.2% (active)
same,viability,"[13]; at 0.00122 µM, OCI-C5x cells, with rucaparib 10 µM, 100% = cells with rucaparib alone",125% (inactive)
same,viability,"[13]; at 0.00122 µM, OCI-C5x cells, without rucaparib",133% (inactive)
same,viability,"[13]; at 0.00122 µM, OCI-P5x cells, with rucaparib 20 µM, 100% = cells with rucaparib alone",104% (inactive)
same,viability,"[13]; at 0.00122 µM, OCI-P5x cells, without rucaparib",95.8% (active)
same,viability,"[13]; at 0.00488 µM, OCI-C5x cells, with rucaparib 10 µM, 100% = cells with rucaparib alone",116% (inactive)
same,viability,"[13]; at 0.00488 µM, OCI-C5x cells, without rucaparib",138% (inactive)
same,viability,"[13]; at 0.00488 µM, OCI-P5x cells, with rucaparib 20 µM, 100% = cells with rucaparib alone",76.6% (active)
same,viability,"[13]; at 0.00488 µM, OCI-P5x cells, without rucaparib",85.4% (active)
same,viability,"[13]; at 0.0195 µM, OCI-C5x cells, with rucaparib 10 µM, 100% = cells with rucaparib alone",96.2% (active)
same,viability,"[13]; at 0.0195 µM, OCI-C5x cells, without rucaparib",99.7% (active)
same,viability,"[13]; at 0.0195 µM, OCI-P5x cells, with rucaparib 20 µM, 100% = cells with rucaparib alone",32.6% (active)
same,viability,"[13]; at 0.0195 µM, OCI-P5x cells, without rucaparib",51.7% (active)
same,viability,"[13]; at 0.0781 µM, OCI-C5x cells, with rucaparib 10 µM, 100% = cells with rucaparib alone",7.04% (active)
same,viability,"[13]; at 0.0781 µM, OCI-C5x cells, without rucaparib",7.55% (active)
same,viability,"[13]; at 0.0781 µM, OCI-P5x cells, with rucaparib 20 µM, 100% = cells with rucaparib alone",3.73% (active)
same,viability,"[13]; at 0.0781 µM, OCI-P5x cells, without rucaparib",9.01% (active)
same,viability,"[13]; at 0.313 µM, OCI-C5x cells, with rucaparib 10 µM, 100% = cells with rucaparib alone",5.05% (active)
same,viability,"[13]; at 0.313 µM, OCI-C5x cells, without rucaparib",5.83% (active)
same,viability,"[13]; at 0.313 µM, OCI-P5x cells, with rucaparib 20 µM, 100% = cells with rucaparib alone",1.63% (active)
same,viability,"[13]; at 0.313 µM, OCI-P5x cells, without rucaparib",1.83% (active)
same,viability,"[13]; at 1.25 µM, OCI-C5x cells, with rucaparib 10 µM, 100% = cells with rucaparib alone",3.87% (active)
same,viability,"[13]; at 1.25 µM, OCI-C5x cells, without rucaparib",5.39% (active)
same,viability,"[13]; at 1.25 µM, OCI-P5x cells, with rucaparib 20 µM, 100% = cells with rucaparib alone",1.03% (active)
same,viability,"[13]; at 1.25 µM, OCI-P5x cells, without rucaparib",0.724% (active)
same,viability,"[13]; at 5 µM, OCI-C5x cells, with rucaparib 10 µM, 100% = cells with rucaparib alone",4.54% (active)
same,viability,"[13]; at 5 µM, OCI-C5x cells, without rucaparib",5.34% (active)
same,viability,"[13]; at 5 µM, OCI-P5x cells, with rucaparib 20 µM, 100% = cells with rucaparib alone",1.24% (active)
same,viability,"[13]; at 5 µM, OCI-P5x cells, without rucaparib",1.13% (active)
CC1(C)CC(=O)c2c(C(F)(F)F)nn(-c3ccc(C(N)=O)c(NC4CCC(OC(=O)CN)CC4)c3)c2C1 (stereo not drawn),AC50,[1],0.186 µM (active)
same,AC50,[2],0.662 µM (active)
same,AC50,[3],0.148 µM (active)
same,AC50,[4],0.418 µM (active)
same,AC50,[5],0.417 µM (active)
same,AC50,[11],0.235 µM (active)
same,AC50,[6],0.166 µM (active)
same,IC50,[10],0.263 µM (active)
same,fold change,[7]; [14],1.04 (inactive)
same,fold change,[7]; [15],0.875
same,cell count,[7]; [16],2840
same,cell count,[7]; [17],2740
same,z-score,[8]; [18],2.47 (active)
same,z-score,[8]; [19],-1.59
O=C1NC(=O)/C(=C\c2ccc(-c3ccc(F)cc3)o2)S1,outcome,[1],inactive
same,outcome,[2],inactive
same,outcome,[3],inactive
same,outcome,[4],inactive
same,outcome,[5],inactive
same,outcome,[9],inactive
same,outcome,[10],inactive
CCCCCCCCCC(=O)N[C@@H](Cc1c[nH]c2ccccc12)C(=O)N[C@H](CC(N)=O)C(=O)N[C@@H](CC(=O)O)C(=O)N[C@@H]1C(=O)NCC(=O)N[C@@H](CCCN)C(=O)N[C@@H](CC(=O)O)C(=O)N[C@H](C)C(=O)N[C@@H](CC(=O)O)C(=O)NCC(=O)N[C@H](CO)C(=O)N[C@@H]([C@@H](C)CC(=O)O)C(=O)N[C@@H](CC(=O)c2ccccc2N)C(=O)O[C@@H]1C,outcome,[1],inactive
same,outcome,[2],inactive
same,outcome,[3],inactive
same,outcome,[4],inactive
same,outcome,[5],inactive
same,outcome,[9],inactive
same,outcome,[6],inactive
O=C(c1cncc(Br)c1)N1CCC(N2CCCC2)CC1,outcome,[1],inactive
same,outcome,[2],inactive
same,outcome,[3],inactive
same,outcome,[4],inactive
same,outcome,[5],inactive
same,outcome,[11],inactive
same,AC50,[6],13.2 µM (active)
same,outcome,[10],inactive
same,fold change,[7]; [14],0.889 (inactive)
same,fold change,[7]; [15],0.588
same,cell count,[7]; [16],7820
same,cell count,[7]; [17],8800
same,z-score,[8]; [18],-0.503 (inactive)
same,z-score,[8]; [19],-0.908
COc1nccc(-c2c(-c3ccc(F)cc3)ncn2C2CCNCC2)n1,outcome,[1],inactive
same,outcome,[2],inactive
same,outcome,[3],inactive
same,outcome,[4],inactive
same,outcome,[5],inactive
same,outcome,[11],inactive
same,outcome,[6],inactive
same,outcome,[10],inactive
